Activity calls are given as the source filed them. How the source made its calls: active means hit-call score of the fitted dose curve at least 0.9, where 1 is the maximum; inactive means score below 0.9.

Assay [1] can be described thus: ATG_CRE_CIS: Attagene CIS-FACTORIAL HepG2 Assay for human cAMP Responsive Element (CRE) binding protein 3 (AID 2282926). The conditions noted are these: HepG2 CRE cis-reporter, Attagene multiplexed mRNA; actives raise or lower the signal. The gist of the method: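 Human liver HepG2, transient MRTU transfection, 24 h compound exposure. Total RNA → oligo(dT) RT → PCR → 6-FAM primer extension → HpaI cut → CE. Activity called both directions vs DMSO.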

In assay [2] the target is CCAAT/enhancer-binding protein beta (Homo sapiens) (UniProt P17676). Description: ATG_C_EBP_CIS: Attagene CIS-FACTORIAL HepG2 Assay for human CCAAT/Enhancer Binding Protein (C/EBP) beta (AID 2282927). To be noted: HepG2 Attagene cis-factorial transcription factor reporter; actives raise or lower the signal. Put shortly:
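Following a 24 h incubation with test chemical, transfected HepG2 cells yielded RNA whose reporter transcripts were quantified by RT-PCR and fluorescent capillary electrophoresis, with DMSO serving as baseline for bidirectional fitting.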

Assay [3] is described as follows: ATG_CMV_CIS: Attagene CIS-FACTORIAL HepG2 Assay for human CMV (Internal Marker) (AID 2282928).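 Further: endpoint acts as a background internal control marker rather than a target.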 To be noted: HepG2 CMV promoter reporter, transcription factor profiling; actives raise or lower the signal. Put shortly: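 Endogenous transcription factor activity read in HepG2 via transfected cis-promoter reporter units. After 24 h dosing, reporter mRNA measured by RT-PCR/capillary electrophoresis; gain or loss of signal fit relative to DMSO.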

Assay [4] in a line: ATG_DR4_LXR_CIS: Attagene CIS-FACTORIAL HepG2 Assay for human Liver X Receptor (LXR), DR4 submotif (AID 2282929). The conditions noted are these: HepG2 Attagene DR4 cis-reporter, mRNA transcription; actives raise or lower the signal. The gist of the method: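 HepG2 cells transiently transfected with cis-promoter-driven multiplexed reporter units (DR4 element) were dosed for 24 h. Reporter mRNA was quantified by RT-PCR, fluorescent primer extension, HpaI digestion and capillary electrophoresis; bidirectional fitting versus DMSO baseline.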

Assay [5] deals with Aryl hydrocarbon receptor (Homo sapiens) (UniProt P35869). Description: ATG_Ahr_CIS: Attagene CIS-FACTORIAL HepG2 Assay for human Aryl Hydrocarbon Receptor (Ahr) (AID 2282930). To be noted: HepG2 AhR cis-factorial reporter transcription; actives raise or lower the signal. Put shortly:
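Values derive from bidirectional fitting against DMSO negative control. Underlying signal: cis-element reporter mRNA in transiently transfected HepG2, harvested 24 h post-dose and measured by RT-PCR plus capillary electrophoresis.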

Assay [6] is described as follows: ATG_AP_1_CIS: Attagene CIS-FACTORIAL HepG2 Assay for human Activator Protein 1 (AP-1) (AID 2282931). To be noted: HepG2 Attagene cis-factorial AP-1 reporter mRNA; actives raise or lower the signal. The gist of the method: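 HepG2 cells transiently transfected with cis-element-driven multiplex reporter units; 24 h compound exposure. Reporter mRNA quantified by RT-PCR, FAM-labelled fragments resolved by capillary electrophoresis; bidirectional fit versus DMSO baseline.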

Assay [7] can be described thus: ATG_AP_2_CIS: Attagene CIS-FACTORIAL HepG2 Assay for human Activator Protein 2 (AP-2) (AID 2282932). The conditions noted are these: HepG2 AP-2 cis-reporter, Attagene transcription factor profiling; actives raise or lower the signal. Put shortly: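 HepG2 cells were transiently transfected with multiple cis-promoter reporter transcription units and dosed for 24 h. Reporter mRNA was measured by RT-PCR with capillary electrophoresis fluorescence; bidirectional fits relative to DMSO baseline.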

Assay [8] is described as follows: ATG_BRE_CIS: Attagene CIS-FACTORIAL HepG2 Assay for human Bone Morphogenetic Protein (BMP) Response Element (BRE) (AID 2282933). The conditions noted are these: HepG2 BMP response element reporter, Attagene transcription factor profiling; actives raise or lower the signal. Put shortly: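 After a 24 h chemical treatment, transiently transfected HepG2 cells were lysed for RNA; reporter transcripts were quantified by fluorescent RT-PCR and capillary electrophoresis, normalised to DMSO.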

Assay [9] concerns the target Retinoic acid receptor alpha (Homo sapiens) (UniProt P10276). Description: ATG_DR5_RAR_CIS: Attagene CIS-FACTORIAL HepG2 Assay for human Retinoic Acid Receptor Alpha (RARE), DR5 submotif (AID 2282934).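 On AC50: reporter responds to endogenous RAR alpha beta and gamma in HepG2 not RARA alone.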 To be noted: HepG2 Attagene cis-factorial RARE DR5 reporter, mRNA; actives raise or lower the signal. The gist of the method:
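Endpoint fitted in both directions relative to DMSO as negative control. It reflects DR5 cis-element reporter mRNA induction in transiently transfected HepG2 cells, measured 24 h after dosing through RT-PCR and fluorescent capillary electrophoresis.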

Assay [10] addresses Transcription factor E2F1 (Homo sapiens) (UniProt Q01094). Description: ATG_E2F_CIS: Attagene CIS-FACTORIAL HepG2 Assay for human E2F Transcription Factor 1 (AID 2282935). The conditions noted are these: HepG2 Attagene cis-reporter, E2F reporter RNA transcripts; actives raise or lower the signal. The gist of the method:
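HepG2 cells transiently transfected with multiplexed cis-element reporter units, dosed for 24 h. Reporter mRNA measured by RT-PCR, 6-FAM primer-extension labeling, HpaI digestion and capillary electrophoresis; bidirectional fit versus DMSO baseline.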

Sequence of Aryl hydrocarbon receptor (Homo sapiens) (P35869 whole entry, looked up): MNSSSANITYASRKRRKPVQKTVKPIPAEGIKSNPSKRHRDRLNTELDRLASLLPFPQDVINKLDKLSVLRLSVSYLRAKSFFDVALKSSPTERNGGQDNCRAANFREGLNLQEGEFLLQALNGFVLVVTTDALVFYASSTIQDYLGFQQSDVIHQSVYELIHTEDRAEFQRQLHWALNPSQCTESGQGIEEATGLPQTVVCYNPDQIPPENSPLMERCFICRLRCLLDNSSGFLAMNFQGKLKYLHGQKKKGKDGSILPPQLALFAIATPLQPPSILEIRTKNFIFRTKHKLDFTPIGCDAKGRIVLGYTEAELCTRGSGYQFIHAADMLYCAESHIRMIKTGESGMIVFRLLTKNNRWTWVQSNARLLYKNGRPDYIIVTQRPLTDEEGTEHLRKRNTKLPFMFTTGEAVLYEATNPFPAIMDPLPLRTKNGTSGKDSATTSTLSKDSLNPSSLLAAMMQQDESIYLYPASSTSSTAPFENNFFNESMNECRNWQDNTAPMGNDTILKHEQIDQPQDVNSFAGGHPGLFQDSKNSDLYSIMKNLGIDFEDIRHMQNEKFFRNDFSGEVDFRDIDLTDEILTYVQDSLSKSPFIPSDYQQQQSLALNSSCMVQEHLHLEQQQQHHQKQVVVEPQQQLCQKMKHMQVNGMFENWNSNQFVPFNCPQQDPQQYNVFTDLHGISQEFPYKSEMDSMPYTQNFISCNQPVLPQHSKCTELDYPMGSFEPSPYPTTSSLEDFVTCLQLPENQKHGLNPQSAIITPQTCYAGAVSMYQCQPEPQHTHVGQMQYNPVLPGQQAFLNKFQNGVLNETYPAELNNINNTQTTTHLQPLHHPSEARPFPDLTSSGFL
Sequence of Transcription factor E2F1 (Homo sapiens) (Q01094 whole entry, looked up): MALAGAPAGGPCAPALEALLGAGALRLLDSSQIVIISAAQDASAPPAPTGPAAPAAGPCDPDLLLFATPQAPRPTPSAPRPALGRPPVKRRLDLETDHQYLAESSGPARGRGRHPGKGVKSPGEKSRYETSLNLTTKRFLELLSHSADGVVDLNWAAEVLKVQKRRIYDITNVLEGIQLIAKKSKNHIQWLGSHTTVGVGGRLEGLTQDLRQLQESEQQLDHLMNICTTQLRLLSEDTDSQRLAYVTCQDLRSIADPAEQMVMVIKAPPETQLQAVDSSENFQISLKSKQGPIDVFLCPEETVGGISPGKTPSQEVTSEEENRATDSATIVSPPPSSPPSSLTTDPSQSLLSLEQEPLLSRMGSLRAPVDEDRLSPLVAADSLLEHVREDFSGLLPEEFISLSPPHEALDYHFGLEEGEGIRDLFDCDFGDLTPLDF
Sequence of Retinoic acid receptor alpha (Homo sapiens) (P10276 whole entry, looked up): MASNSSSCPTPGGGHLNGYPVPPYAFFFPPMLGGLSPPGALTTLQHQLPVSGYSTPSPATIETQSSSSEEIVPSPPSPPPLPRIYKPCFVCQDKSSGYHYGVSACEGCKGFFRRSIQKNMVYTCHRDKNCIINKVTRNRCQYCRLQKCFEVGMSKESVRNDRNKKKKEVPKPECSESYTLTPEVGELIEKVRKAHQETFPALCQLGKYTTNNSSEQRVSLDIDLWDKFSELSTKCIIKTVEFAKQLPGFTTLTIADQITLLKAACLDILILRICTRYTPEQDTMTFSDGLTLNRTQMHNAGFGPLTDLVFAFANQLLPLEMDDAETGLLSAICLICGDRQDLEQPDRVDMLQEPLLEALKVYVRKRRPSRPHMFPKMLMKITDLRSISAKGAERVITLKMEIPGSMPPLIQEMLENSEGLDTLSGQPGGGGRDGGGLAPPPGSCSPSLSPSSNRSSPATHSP
Sequence of CCAAT/enhancer-binding protein beta (Homo sapiens) (P17676 whole entry, looked up): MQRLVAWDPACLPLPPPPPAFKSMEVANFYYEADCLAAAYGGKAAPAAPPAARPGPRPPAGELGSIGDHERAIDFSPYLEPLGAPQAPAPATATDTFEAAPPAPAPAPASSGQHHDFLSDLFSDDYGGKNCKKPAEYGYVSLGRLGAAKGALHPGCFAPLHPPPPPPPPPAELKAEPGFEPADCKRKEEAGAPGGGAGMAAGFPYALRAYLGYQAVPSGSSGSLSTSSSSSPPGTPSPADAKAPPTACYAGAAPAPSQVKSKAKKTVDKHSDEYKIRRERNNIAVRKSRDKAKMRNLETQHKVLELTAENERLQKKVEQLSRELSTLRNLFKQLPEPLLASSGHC

In the case of `COC(=O)c1ccc([N+](=O)[O-])cc1`, the outcome in assay [1], in [2], in assay [3], in [4], in assay [5] and in [6] was inactive. Besides, the molecule was called inactive in assay [7], in assay [8], in [9] and in assay [10].

Usually AC50 stands for the midpoint of the concentration-response curve, whichever way the signal moves. On to `N#Cc1cscn1`, for which the result in [1], in assay [2], in [3], in assay [4], in assay [6] and in assay [7] was inactive. Moreover, the result in assay [8], in assay [9] and in assay [10] was inactive. For the same molecule, in assay [5], the AC50 was 34.7 µM (active).

As to `O=C(CS)OCCOC(=O)CS`, the outcome in [1], in assay [2], in assay [8] and in [10] was inactive. Besides, the half-maximal activity concentration (AC50) in [3] was 72.7 µM (active); in [4] it was 49.1 µM (active); in assay [5], 24.9 µM (active); in assay [6] it was 58.7 µM (active); in assay [7] it was 100 µM (active); in assay [9] it was 27.5 µM (active).

With `COc1ccccc1N=Nc1c(S(=O)(=O)O)cc2cc(S(=O)(=O)O)cc(NC(C)=O)c2c1O`, the molecule was classed as inactive in assay [1], in [2], in assay [3], in [4], in [6] and in assay [7]. The molecule was classed as inactive in assay [8], in assay [9] and in assay [10]. For the same molecule, the AC50 in [5] is 16.4 µM (active).

Turning to `Cc1cc(=O)oc2cc(N(C)C)ccc12`, the half-maximal activity concentration (AC50) was 54.1 µM (active) in [1] and 46.7 µM (active) in assay [3]. Besides, the result in assay [2], in assay [4], in [5], in assay [6], in assay [7] and in [8] was inactive. Moreover, the outcome in assay [9] and in assay [10] was inactive.

`O=C(CC(=O)c1ccccc1)c1ccccc1`: the AC50 in assay [1] was 51.1 µM (active); in assay [2], 70.4 µM (active); in [3], 47.2 µM (active); in assay [5], 25.9 µM (active); in assay [6] it was 80.1 µM (active); in [9], 62.5 µM (active). The outcome in assay [4], in assay [7], in [8] and in assay [10] was inactive.

As to `CC(=O)c1c(C)c([N+](=O)[O-])c(C(C)(C)C)c([N+](=O)[O-])c1C`, the result in assay [1], in assay [2], in [3], in [4], in assay [5] and in [6] was inactive. The molecule was called inactive in [7], in assay [8] and in assay [10]. Besides, in assay [9], the AC50 is 1.6 µM (active).

Turning to `C=C(C)C(=O)OCCOCCOCCOCCOC(=O)C(=C)C`, the call in [1], in assay [2], in assay [3], in assay [4], in assay [5] and in assay [6] was inactive. Besides, the molecule was classed as inactive in assay [7], in [8], in assay [9] and in assay [10].

For the molecule `ClC(c1ccccc1)(c1ccccc1)c1ccccc1`, the outcome in assay [1], in assay [2], in [3], in assay [5], in assay [6] and in assay [7] was inactive. Moreover, the result in [8], in assay [9] and in assay [10] was inactive. The AC50 in assay [4] is 5.95 µM (active).

`CCC(Cl)C(Cl)C(Cl)CC(Cl)C(Cl)C(C)Cl` (centres undefined): the result in assay [1], in assay [2], in assay [5], in assay [7], in assay [9] and in [10] was inactive. Besides, the concentration at half-maximal activity (AC50) in assay [3] is 47.7 µM (active); in assay [4], 9.99 µM (active); in assay [6], 55.7 µM (active); in assay [8], 116 µM (active).

As for `Oc1c(Cl)cc(Cl)c(Cl)c1Cc1c(O)c(Cl)cc(Cl)c1Cl`, the call in assay [1], in assay [4], in [6] and in [10] was inactive. In addition, the half-maximal activity concentration (AC50) was 0.561 µM (active) in assay [2]; 11.1 µM (active) in assay [3]; 5.86 µM (active) in [5]; 1.98 µM (active) in assay [7]; 5.37 µM (active) in [8]; 0.527 µM (active) in assay [9].

Regarding `CC(C)CCOC(=O)c1ccccc1`, the molecule was classed as inactive in [1], in [2], in assay [3], in assay [4], in [5] and in assay [6]. For the same molecule, the molecule was classed as inactive in assay [7], in assay [8], in [9] and in assay [10].

With `c1ccc(CCc2ccccc2)cc1`, the molecule was called inactive in assay [1], in [2], in assay [3], in assay [5], in assay [7] and in [8]. Further, the molecule was classed as inactive in assay [10]. The AC50 is 161 µM (active) in assay [4] and 172 µM (active) in [6].

`O=CN1CCOCC1`: the call in assay [1], in assay [2], in assay [3], in [4], in [5] and in assay [6] was inactive. The call in [7], in [8], in [9] and in assay [10] was inactive.

On to `CSc1c(Cl)c(Cl)c(Cl)c(Cl)c1Cl`, for which the AC50 in assay [1] is 169 µM (active); in [3], 26.3 µM (active); in [4], 32 µM (active). Also, the result in assay [2], in assay [5], in [6], in assay [7], in assay [8] and in assay [10] was inactive.

For `C=C(C)C(=O)OCCOC1CC2CC1C1C=CCC21` (centres undefined), the molecule was called inactive in assay [1], in assay [2], in assay [3], in assay [4], in [5] and in assay [6]. For the same molecule, the outcome in assay [7], in assay [8], in [9] and in assay [10] was inactive.

For `CCCCCCCCCCCCS(=O)(=O)Cl`, the call in assay [1], in [2], in assay [3], in [4], in assay [5] and in assay [6] was inactive. Further, the result in assay [7], in assay [8] and in assay [10] was inactive.

With `COC(=O)c1ccc(OC)cc1`, the result in assay [1], in [2], in assay [3], in assay [4], in assay [5] and in assay [6] was inactive. For the same molecule, the outcome in [7], in [8] and in assay [10] was inactive.

Take `Cc1ccc(S(=O)(=O)Oc2ccc(N=Nc3ccc(-c4ccc(N=Nc5c(O)ccc6cc(S(=O)(=O)O)cc(S(=O)(=O)O)c56)c(C)c4)cc3C)cc2)cc1`: the call in assay [1], in [2], in assay [3], in assay [4], in [6] and in assay [7] was inactive. Further, the result in [10] was inactive. Further, the AC50 in [5] was 30.1 µM (active); in assay [8], 7.56 µM (active).

Consider `C=C(C)C(=O)OCC(CC)(COC(=O)C(=C)C)COC(=O)C(=C)C`, for which the outcome in assay [1], in assay [2], in assay [3], in [4], in assay [5] and in [6] was inactive. For the same molecule, the molecule was classed as inactive in assay [7], in assay [8] and in [10].

With `NCc1ccco1`, the outcome in assay [1], in assay [2], in assay [3], in assay [4], in [5] and in assay [6] was inactive. The outcome in [7], in [8], in [9] and in [10] was inactive.

Turning to `CN(C)C(=S)SC(=S)N(C)C`, the molecule was called inactive in assay [1], in assay [2], in assay [3], in [4], in assay [5] and in assay [6]. For the same molecule, the molecule was classed as inactive in [7], in [8], in [9] and in assay [10].

In the case of `COCCc1ccc(OCC(O)CNC(C)C)cc1` (centres undefined), the molecule was called inactive in [1], in [2], in assay [3], in [4], in [5] and in [6]. The result in [7], in assay [8], in assay [9] and in assay [10] was inactive.

The record behind these values is PubChem BioAssay (EPA / NIEHS).
